Here are results for 40 molecules from the antibiotic and cytotoxicity screens of Wong et al. (2023).

The campaign covered roughly 39,000 compounds. About 3,300 (8.5%) were called active. The list comes from a sample in which actives are over-represented; it also holds similar structures and randomly drawn compounds.

The subject of the assay is HepG2. The experiment in a line: cytotoxicity call (relative viability < 0.9). As to conditions: 10 µM.
Consider `C[C@H]1CN([C@@H](C)CO)C(=O)c2cc(C#CC(C)(C)O)cnc2O[C@@H]1CN(C)C(=O)CN(C)C`, for which the cytotoxicity call was “inactive”.
The result for `FC(F)(F)c1nc2ccccc2[nH]1` reads “inactive”; that for `COc1ccc(S(=O)(=O)Nc2ccc3c(c2)C(=O)N([C@@H](C)CO)C[C@H](C)[C@@H](CN(C)Cc2ccc(Cl)c(Cl)c2)O3)cc1`, “inactive”; that for `NNc1ccc2[nH]c(=O)[nH]c2c1`, “inactive”.
For `C[C@H]1CCCCO[C@H](CN(C)S(=O)(=O)c2ccc(Cl)cc2)[C@@H](C)CN([C@@H](C)CO)C(=O)c2cc(NS(=O)(=O)c3ccc(F)cc3)ccc2O1`, the cytotoxicity call was “active”.
Take `CN1CCN(C(=O)C[C@H]2CC[C@@H]3[C@H](COC[C@@H](O)CN3S(=O)(=O)c3cccc(Cl)c3)O2)CC1`: the cytotoxicity call was “inactive”.
`C[C@H](CO)N1C[C@H](C)[C@@H](CN(C)C(=O)C2CCOCC2)Oc2ncc(C#Cc3cccc(F)c3)cc2C1=O`: the cytotoxicity call was “inactive”.
With `CN1CCN(C(=O)Cn2cc(-c3ccc(C(=O)NO)cc3)nn2)CC1`, the cytotoxicity call is “inactive”.
As for `COc1ccc([C@@H](N)c2ccncc2)cc1`, the cytotoxicity call is “inactive”.
With `COc1ccc(NC(=O)Nc2ccc3c(c2)C(=O)N([C@H](C)CO)C[C@H](C)[C@@H](CN(C)CC2CCCCC2)OCCCC[C@H](C)O3)cc1`, the cytotoxicity call was “inactive”.
As to `C[C@@H]1CN([C@H](C)CO)C(=O)c2cccc(NC(=O)C3CC3)c2O[C@@H]1CN(C)C(=O)Nc1ccc2c(c1)OCO2`, the cytotoxicity call was “inactive”.
The same measure for `C[C@H](CO)N1C[C@H](C)[C@@H](CN(C)S(=O)(=O)c2cn(C)cn2)Oc2c(NC(=O)Nc3ccc(F)cc3)cccc2C1=O`: “inactive”.
Consider `C[C@@H]1CCCCO[C@H](CN(C)S(=O)(=O)c2cccs2)[C@@H](C)CN([C@@H](C)CO)C(=O)c2cc(NC(=O)NC3CCCCC3)ccc2O1`, for which the cytotoxicity call is “inactive”.
`C[C@@H]1CCCCO[C@@H](CN(C)C(=O)Nc2cccc3ccccc23)[C@H](C)CN([C@H](C)CO)C(=O)c2cc(NS(=O)(=O)c3ccc(F)cc3)ccc2O1`: the cytotoxicity call was “active”.
With `C[C@H]1CN([C@@H](C)CO)C(=O)c2cccc(NC(=O)C3CCCCC3)c2O[C@H]1CN(C)S(=O)(=O)c1cn(C)cn1`, the cytotoxicity call was “inactive”.
Turning to `NS(=O)(=O)c1ccccc1`, the cytotoxicity call is “inactive”.
As for `C[C@@H]1CN([C@@H](C)CO)S(=O)(=O)c2ccc(-c3cncnc3)cc2O[C@@H]1CN(C)C(=O)Cc1ccncc1`, the cytotoxicity call is “inactive”.
The result for `O=C(C[C@@H]1C=C[C@H](NS(=O)(=O)c2ccc(F)cc2)[C@H](CO)O1)N1CCC(Cc2ccccc2)CC1` reads “inactive”; that for `C[C@H](CO)N1C[C@H](C)[C@@H](CN(C)Cc2ccc(C(=O)O)cc2)Oc2c(NC(=O)Nc3ccc(C(F)(F)F)cc3)cccc2C1=O`, “inactive”.
Turning to `CO[C@H](CN(C)S(=O)(=O)c1cn(C)cn1)[C@@H](C)CN(C(=O)Nc1ccc(C(F)(F)F)cc1)[C@H](C)CO`, the cytotoxicity call was “inactive”.
The same measure for `C[C@@H]1CCCCO[C@H](CN(C)S(=O)(=O)c2ccc(Cl)cc2)[C@@H](C)CN([C@H](C)CO)C(=O)c2cc(NC(=O)Cc3ccccc3)ccc2O1`: “active”; for `C[C@@H]1CN([C@@H](C)CO)C(=O)c2cc(NC(=O)NC3CCCCC3)ccc2O[C@@H](C)CCCCO[C@H]1CN(C)C(=O)c1ccccc1`: “inactive”; for `C[C@H]1CN([C@@H](C)CO)C(=O)c2cc(NC(=O)Cc3ccccc3)ccc2O[C@@H]1CN(C)Cc1ccc(Oc2ccccc2)cc1`: “active”.
The same measure for `Cc1noc(C)c1S(=O)(=O)Nc1ccc2c(c1)C(=O)N([C@@H](C)CO)C[C@H](C)[C@H](CN(C)C(=O)Nc1ccc3c(c1)OCO3)O2`: “inactive”; for `C[C@@H]1CN([C@H](C)CO)C(=O)c2cc(NC(=O)C3CCCCC3)ccc2O[C@@H](C)CCCCO[C@H]1CN(C)Cc1ccc(Cl)c(Cl)c1`: “active”.
With `Cc1ccc(S(=O)(=O)N(C)C[C@@H]2OCCCC[C@H](C)Oc3ccc(NC(=O)Nc4ccc(C(F)(F)F)cc4)cc3C(=O)N([C@H](C)CO)C[C@H]2C)cc1`, the cytotoxicity call was “inactive”.
The result for `CNS(=O)(=O)c1ccc(C)cc1` reads “inactive”; that for `Cc1ccc(S(=O)(=O)N(C)C[C@H]2Oc3ccc(NS(=O)(=O)c4c(C)noc4C)cc3C(=O)N([C@@H](C)CO)C[C@H]2C)cc1`, “inactive”; that for `CC(=O)N[C@@H]1[C@@H](O)[C@H](O)[C@@H](CO)O[C@H]1O`, “inactive”.
The result for `COc1cccc(S(=O)(=O)N2C[C@@H](O)COC[C@@H]3O[C@@H](CC(=O)N4CCOCC4)CC[C@H]32)c1` reads “inactive”.
As for `C[C@@H]1CCCCO[C@@H](CN(C)CC2CCCCC2)[C@@H](C)CN([C@H](C)CO)C(=O)c2cc(NC(=O)Cc3ccccc3)ccc2O1`, the cytotoxicity call is “inactive”.
The same measure for `C[C@@H]1CN([C@@H](C)CO)C(=O)Cc2cc(NC(=O)Nc3ccc(F)cc3)ccc2O[C@@H]1CN(C)Cc1ccc(Oc2ccccc2)cc1`: “inactive”; for `C[C@H]1CN([C@@H](C)CO)S(=O)(=O)c2ccc(C#Cc3ccncc3)cc2O[C@@H]1CN(C)C(=O)c1ccncc1`: “active”.
As to `C[C@@H]1CCCCO[C@@H](CN(C)Cc2ccc(Cl)c(Cl)c2)[C@H](C)CN([C@@H](C)CO)C(=O)c2cc(NC(=O)Cc3ccccc3)ccc2O1`, the cytotoxicity call is “active”.
Regarding `C[C@@H]1CCCCO[C@H](CN(C)S(=O)(=O)c2ccc(Cl)cc2)[C@@H](C)CN([C@H](C)CO)C(=O)c2cc(NS(=O)(=O)c3ccc(Cl)cc3)ccc2O1`, the cytotoxicity call is “inactive”.
Consider `O=C(CCCCCCC(=O)N/N=C/c1cccc(B(O)O)c1)NO`, for which the cytotoxicity call is “inactive”.
The same measure for `C[C@H]1CCCCO[C@@H](CN(C)S(=O)(=O)c2ccccc2)[C@@H](C)CN([C@@H](C)CO)C(=O)c2cc(NC(=O)Nc3ccccc3)ccc2O1`: “inactive”; for `C[C@H]1CN([C@@H](C)CO)C(=O)c2cccc(NC(=O)Nc3cccc4ccccc34)c2O[C@H]1CN(C)Cc1ccc(-c2ccccc2)cc1`: “inactive”; for `CCCOc1ccc2nc(NC(=O)OC)[nH]c2c1`: “active”.
Turning to `C[C@H](CO)N1C[C@H](C)[C@H](CN(C)S(=O)(=O)c2ccccc2)Oc2c(NC(=O)Nc3cccc4ccccc34)cccc2C1=O`, the cytotoxicity call was “inactive”.
